PubChem BioAssay AID720700 (The Scripps Research Institute Molecular Screening Center, 2013)
The campaign covered roughly 370,000 compounds. About 3,100 (0.84%) were called active. The sample holds actives, similar compounds and a random draw of the others, so the mix is not that of the screen. Cut-off read from the data, not from the text of the source: active = inhibition above about 9.5%; inactive = the rest.

Target: 1-phosphatidylinositol 4,5-bisphosphate phosphodiesterase gamma-1 (Homo sapiens) (UniProt P19174)
Sequence (P19174 whole entry, looked up): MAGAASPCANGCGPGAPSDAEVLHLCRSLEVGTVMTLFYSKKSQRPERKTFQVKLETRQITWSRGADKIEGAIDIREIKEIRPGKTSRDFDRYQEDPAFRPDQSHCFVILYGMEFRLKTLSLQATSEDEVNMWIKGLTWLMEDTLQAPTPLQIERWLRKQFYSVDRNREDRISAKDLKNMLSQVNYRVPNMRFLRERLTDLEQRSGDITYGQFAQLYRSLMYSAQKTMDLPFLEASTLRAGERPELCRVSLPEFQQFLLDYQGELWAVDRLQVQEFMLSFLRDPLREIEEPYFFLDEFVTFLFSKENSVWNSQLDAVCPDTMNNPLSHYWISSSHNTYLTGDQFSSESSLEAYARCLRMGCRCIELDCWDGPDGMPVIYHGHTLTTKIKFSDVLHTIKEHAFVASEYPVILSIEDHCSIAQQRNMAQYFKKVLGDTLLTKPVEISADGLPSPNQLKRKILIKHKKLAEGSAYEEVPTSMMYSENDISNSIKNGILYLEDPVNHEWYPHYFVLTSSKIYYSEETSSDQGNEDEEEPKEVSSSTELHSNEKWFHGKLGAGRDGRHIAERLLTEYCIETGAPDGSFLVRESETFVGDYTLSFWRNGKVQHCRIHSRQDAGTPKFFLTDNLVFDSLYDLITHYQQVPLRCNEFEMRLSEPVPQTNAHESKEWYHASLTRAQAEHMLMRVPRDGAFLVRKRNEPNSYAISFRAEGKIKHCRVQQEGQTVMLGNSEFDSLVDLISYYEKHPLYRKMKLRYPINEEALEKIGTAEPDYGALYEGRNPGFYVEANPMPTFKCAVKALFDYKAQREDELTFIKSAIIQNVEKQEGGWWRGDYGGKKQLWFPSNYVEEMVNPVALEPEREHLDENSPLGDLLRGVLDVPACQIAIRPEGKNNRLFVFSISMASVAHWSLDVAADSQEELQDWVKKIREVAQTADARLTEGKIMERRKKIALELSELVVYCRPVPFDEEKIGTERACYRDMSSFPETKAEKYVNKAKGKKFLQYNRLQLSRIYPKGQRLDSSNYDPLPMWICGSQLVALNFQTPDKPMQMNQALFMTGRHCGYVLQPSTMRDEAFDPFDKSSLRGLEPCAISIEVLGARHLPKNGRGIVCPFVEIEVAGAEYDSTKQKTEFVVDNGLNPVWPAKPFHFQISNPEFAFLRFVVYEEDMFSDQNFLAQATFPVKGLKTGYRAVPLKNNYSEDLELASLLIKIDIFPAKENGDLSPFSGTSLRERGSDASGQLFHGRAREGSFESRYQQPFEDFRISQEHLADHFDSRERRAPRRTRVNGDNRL
Assay: blockers of human PLCG1 activity – biochemical, fluorescence, purified enzyme, primary screen (AID 720700)
Conditions: purified PLC-gamma1, fluorogenic substrate, at 12.2 µM, active compounds read high

| Structure (SMILES) | inhibition |
| --- | --- |
| O=C(Nc1nc2ccc(Cl)cc2s1)c1cc(-c2ccc(Cl)cc2)nc2ccccc12 | 6.56% (inactive) |
| CC(C)CNc1cccc2c1S(=O)(=O)N(Cc1cn(Cc3ccc(Cl)cc3)nn1)Cc1ccccc1O2 | -48.8% (inactive) |
| O=C1C(=O)N(Cc2ccc(-c3ccsc3)cc2)c2ccc(OC(F)(F)F)cc21 | -5.5% (inactive) |
| O=C(CN1CCN(S(=O)(=O)c2ccc(F)cc2)CC1)NC1CC1 | -1.88% (inactive) |
| Cc1ccc(C2=CCN(C)C(=O)N2c2ccc(Cl)cc2)cc1 | -0.42% (inactive) |
| COC(=O)C1CN(CC(C)C)CCS(=O)(=O)N1Cc1ccc(C)cc1 (centres undefined) | 2.01% (inactive) |
| CN(C)Cc1cn(-c2ccc(-c3noc4c3C(=O)N(CC(=O)N3CCOCC3)CC4)cc2)nn1 | -16.7% (inactive) |
| COc1ccc(-n2c(COc3ccccc3)nnc2SCC(=O)Nc2ccc3c(c2)OCO3)cc1 | -1.32% (inactive) |
| CC(C)(C)c1ccc(CSc2nnc(-c3cccs3)o2)cc1 | 0.5% (inactive) |
| O=C(CN1CCC(NC(=O)NCc2ccccc2)CC1)Nc1ccc2c(c1)OCCO2 | -0.43% (inactive) |
| O=C(Nc1ccc(Br)cc1)OCCN1C(=O)CCC12CCC(c1ccccc1)CC2 (centres undefined) | 4.23% (inactive) |
| O=[N+]([O-])c1cc(C(F)(F)F)ccc1NN=C1CCCC1 | 11.1% (active) |
| CCN(CC)Cc1cc(C(C)=O)ccc1O | 3.56% (inactive) |
| O=C(NC12CC3CC(CC(C3)C1)C2)N1CCCC(CO)C1 (centres undefined) | 11.5% (active) |
| COc1ccccc1C(=O)Nc1cccc(C(=O)N2CCOCC2)c1 | 12.6% (active) |
| CC(C)(C)NC(=O)C(c1cccnc1)N(C(=O)c1cnco1)c1ccc(C(C)(C)C)cc1 (centres undefined) | 0.93% (inactive) |
| O=S(=O)(Nc1ccc(Oc2ncccn2)c(Cl)c1)c1ccc(F)cc1 | 9.74% (active) |
| O=C1[C@H]2[C@@H](c3ccc(Cl)cc3)N3C(=O)N(c4cccc(F)c4)C(=O)[C@@]3(Cc3ccccc3)[C@H]2C(=O)N1C1CCCCC1 | -2.34% (inactive) |
| O=C(C1CCN(S(=O)(=O)c2ccccc2)CC1)N1CCN(C2CCCCC2)CC1 | -0.77% (inactive) |
| COC(=O)[C@]1(S(=O)(=O)c2ccccc2)C[C@@H]2ON=C(c3ccc(OC)cc3)[C@@H]2C1 | -2.22% (inactive) |
| COc1ccc(/C=C2\CC3(OC(C)=O)CCCN2C3)cc1 (centres undefined) | 0.44% (inactive) |

| Structure (SMILES) | inhibition |
| --- | --- |
| CCc1ccccc1N(CC(=O)NCCSCc1ccco1)S(C)(=O)=O | -1.22% (inactive) |
| CCOC(=O)[C@@]12CN(C(=O)OC(C)(C)C)CC=C1N(Cc1ccc(OC)cc1)C(=O)[C@H]2CC(=O)NCc1ccc(OC)c(OC)c1 | 2.04% (inactive) |
| COCCN(C(=O)CCC(=O)Nc1nccs1)C(C(=O)NCCC(C)C)c1ccc(F)cc1 (centres undefined) | 3.17% (inactive) |
| CCOc1ccc(NC(=O)[C@H](C)NC(=O)C2CC(=O)N(c3ccc(OC)cc3)C2)cc1 (some centres undefined) | 9.63% (active) |
| O=C(CSc1nc2ccccc2s1)N=Nc1c(O)[nH]c2ccccc12 | -0.8% (inactive) |
| O=C1NC[C@@H](c2ccccc2)OC(=O)[C@H](Cc2ccc(F)cc2)CC/C=C/C[C@H]1CC(=O)N(CCO)Cc1ccccc1 | -0.18% (inactive) |
| CCOc1ccccc1NC(=O)CCN1CCN(S(=O)(=O)c2ccc(OC)cc2)CC1 | 10.4% (active) |
| Cc1ccc(-c2nnc(SCC(=O)Nc3ccc(Oc4ccccc4)cc3)n2Cc2ccco2)cc1 | -3.01% (inactive) |
| C=CCN1C(=O)[C@@H](CC(=O)NCCCCc2ccccc2)[C@]2(C(=O)OCC)CCCCC/C=C/12 | -0.06% (inactive) |
| O=C1NC2(CCCCC2)N=C1c1ccccc1 | 10.4% (active) |
| Cc1ccccc1NC(=O)COC(=O)c1ccc(Sc2ncn[nH]2)c([N+](=O)[O-])c1 | -0.83% (inactive) |
| Cc1cccc(N2C(=O)N3[C@H](c4ccc(F)cc4)[C@@H]4C(=O)N(C5CCCCC5)C(=O)[C@@H]4[C@]3(Cc3ccccc3)C2=O)c1 | 2.62% (inactive) |
| COc1ccc(NC(=O)CN2C(=O)C(c3ccccc3)=NC23CCCCCC3)cc1OC | 1.88% (inactive) |
| Oc1ccc(/C=C/c2c(F)cccc2F)c2cccnc12 | -12.7% (inactive) |
| O=C1c2ccccc2S(=O)(=O)N1Cc1c(F)cccc1Cl | -1.51% (inactive) |
| Cc1ccc(-n2c(COc3ccccc3)nnc2SCC(=O)Nc2ccc3c(c2)OCCO3)cc1 | 2.55% (inactive) |
| COC(=O)C1CN(CCc2ccccc2)CCS(=O)(=O)N1Cc1ccc(F)cc1 (centres undefined) | 0.52% (inactive) |
| O=S1(=O)c2ccc(Br)cc2OC[C@@H](Cc2ccccc2)N1Cc1cn(Cc2ccco2)nn1 | 6.61% (inactive) |
| O=C(NCCCN1CCCCC1)C1CC(=O)N(CCc2ccccc2)C1 (centres undefined) | 10% (active) |
| CN(C(=O)c1cccc(NC(=O)Cc2cccc([N+](=O)[O-])c2)c1)C1CCCCC1 | 8.53% (inactive) |
| Cc1ccc(NC(=O)Nc2cc(C)nn2-c2ccccc2)cc1 | -1.85% (inactive) |

| Structure (SMILES) | inhibition |
| --- | --- |
| C=CCN1C(C(=O)OC)CN(Cc2cn(Cc3ccccc3)nn2)CCS1(=O)=O (centres undefined) | 2.03% (inactive) |
| COCCN(C(=S)Nc1cccc(Cl)c1C)C(C)c1ccco1 (centres undefined) | 4.95% (inactive) |
| O=C(NC1CCCCN(Cc2ccc(Cl)cc2)C1=O)c1ccc(Br)cc1 (centres undefined) | 3.44% (inactive) |
| Nn1c(SCC(=O)N2c3ccccc3Sc3ccccc32)nnc1-c1n[nH]c2c1CCC2 | 1.2% (inactive) |
| Cc1ccc(NS(=O)(=O)c2ccc(N/N=C/c3ccccc3OCC(=O)O)c([N+](=O)[O-])c2)c(C)c1 | 10.8% (active) |
| CC1(C)CC(=O)C=C(NC2CC(C)(C)NC(C)(C)C2)C1 | 9.6% (active) |
| CCCc1nc2oc3c(OCC)ncnc3c2c2c1COC(C)(C)C2 | 2.49% (inactive) |
| CCOc1ccc(CCNC(=O)COC(=O)CCS(=O)(=O)c2ccc(C)cc2)cc1OCC | 9.85% (active) |
| Cc1cc(C)n2ncc(C(=O)Nc3ccc4c(c3)OCCO4)c2n1 | -0.99% (inactive) |
| O=c1c2ccccc2c(-c2ccccc2)nn1Cc1ccccc1 | 12.3% (active) |
| C=CCN(C(=O)[C@@H](CCCC)[C@@H](O)c1ccc(Cl)cc1)c1ccccc1 | -0.11% (inactive) |
| COC(=O)[C@]12C[C@H](CC(=O)NCc3ccccc3)C(=O)N(Cc3ccccc3)C1=C[C@H](COCc1ccccc1)O[C@@H]2C | 8.06% (inactive) |
| O=C(c1cccc(C(F)(F)F)c1)N1CC[C@H]2[C@H](CCCN2Cc2cc(F)cc(F)c2)C1 | -2.47% (inactive) |
| COc1cc(OC)nc(S(C)(=O)=O)n1 | 16.5% (active) |
| CCOC(=O)N1CCC(C(N)=O)CC1 | -1.53% (inactive) |
| COc1ccc(-c2ccc(CN3C(CC(C)C)C(=O)N(Cc4cn(CC5CCCCC5)nn4)CCS3(=O)=O)cc2)cn1 (centres undefined) | -1.63% (inactive) |
| CCOC(=O)[C@@]12CCC3=C1N(CCC3)C(=O)[C@H](CC(=O)N1CCN(C(=O)c3ccco3)CC1)C2 | -1.32% (inactive) |
| COc1ccc(CCNC(=O)CSc2nc3c([nH]2)c(=O)n(C)c(=O)n3C)cc1 | -0.19% (inactive) |
| O=C(CSc1nnc(-c2cccc(Cl)c2)n1Cc1ccco1)Nc1ccc(OCc2ccccc2)cc1 | 2.27% (inactive) |
| CN(C)/C=C(/C(=O)c1ccccc1Cl)S(C)(=O)=O | -0.96% (inactive) |
| N#Cc1c(NC(=O)c2ccc(N3CCOCC3)c([N+](=O)[O-])c2)sc2c1CCCC2 | 3.4% (inactive) |

| Structure (SMILES) | inhibition |
| --- | --- |
| COc1ccc(N2CCN(CCNS(=O)(=O)c3ccc(C(C)(C)C)cc3)CC2)cc1 | -1.02% (inactive) |
| CCOc1ccccc1NC(=O)COc1ccc(S(=O)(=O)N2CCCC2)cc1 | -0.48% (inactive) |
| O=C(CSc1nnc(-c2ccncc2)n1C1CCCCC1)Nc1ccccc1 | 10.2% (active) |
| CC1(C)Cc2cccc(OCC(=O)Nc3nccs3)c2O1 | 0.31% (inactive) |
| N#Cc1c(NC(=O)C2CCCO2)sc2c1CCCCC2 (centres undefined) | 12.2% (active) |
| O=C(CSc1ncn[nH]1)N/N=C/c1ccc(F)cc1 | 9.55% (active) |
| O=C(NCC1COc2ccccc2O1)c1ccc(NC(=O)c2cc(F)ccc2F)cc1 (centres undefined) | -4.17% (inactive) |
| COc1ccc(-c2cc(-c3nnc(SCC(=O)Nc4cccc5ccccc45)n3N)[nH]n2)cc1 | -0.07% (inactive) |
| C[C@@H]1CN([C@@H](C)CO)C(=O)c2cccc(NC(=O)Nc3cccc4ccccc34)c2O[C@H]1CN(C)S(=O)(=O)c1ccccc1F | -11.6% (inactive) |
| COCCNC(=O)c1ccc(Cn2c(SCC(=O)NCC3CCCO3)nc3ccc(Br)cc3c2=O)cc1 (centres undefined) | 0.38% (inactive) |
| NC1=CC(=O)C(=O)c2cccnc21 | 11.2% (active) |
| CC(=O)Nc1ccc(OC[C@@H](O)CN2CCC(C(O)(c3ccccc3)c3ccccc3)CC2)cc1 | -0.12% (inactive) |
| O=C(CSc1nc2ccccc2n1Cc1ccccc1)NNC(=S)Nc1ccccc1 | 3.11% (inactive) |
| CC(CCN1CCC(C(O)(c2ccccc2)c2ccccc2)CC1)Oc1ccc(Cl)cc1 (centres undefined) | 3.75% (inactive) |
| O=S(=O)(c1ccccc1)N1CCC(c2nc3ccccc3o2)CC1 | -4.98% (inactive) |
| CCOC(=O)[C@]12CCCC3=C1N(CCC3)C(=O)[C@@H](CC(=O)N1CCSCC1)C2 | 4.63% (inactive) |
| O=C(CSc1nc2sc3c(c2c(=O)n1-c1ccccc1)CCCC3)NN=Cc1ccc(OCc2ccccc2)cc1 | -0.49% (inactive) |
| CSc1ccccc1NC(=O)Cc1ccc(Br)cc1 | 3.58% (inactive) |
| Cc1cccc(NC(=O)C[C@H]2CC[C@H]3[C@@H](COc4ccc(NC(=O)Nc5ccccc5)cc4C(=O)N3C)O2)c1 | 3.76% (inactive) |
| O=C1CC[C@@H](COc2ccc3[nH]cc(-c4ccccc4)c3c2-c2ccccc2)N1 | -12.8% (inactive) |
| Fc1ccccc1C(c1nnnn1Cc1ccc2c(c1)OCO2)N1CCN(Cc2ccccc2)CC1 (centres undefined) | 0.65% (inactive) |
